Drawing on PubChem BioAssay (NCATS), this text covers max response and Potency for 40 compounds.

Structures are written as SMILES. Values joined by “and” are separate entries in the source; they are usually repeats but may differ in a detail not shown here. Identical values can stand only once. Inconclusive results are not listed. Active and inactive are the calls of the source. Calls follow the shape of the dose curve; as a rule, active = well fitted cell-killing curve with a large enough effect; inconclusive = small, poorly fitted or top-dose-only effect, or effect the other way; inactive = flat fitted curve, though single readings scatter.
% is scaled to controls: 0 for no effect and ±100 for the full control effect; potency is read from the fitted curve at half-maximal effect.

This test is described as follows: qHTS assay for cell viability of HEK293 cells (AID 743288). Also: nearly all actives have a fitted effect of over 50% in size. As to conditions: ATP luminescence (CellTiter-Glo), 18 h; max response: active compounds read low. The text has this:
National Center for Advancing Translational Sciences [NCATS]
NIH Chemical Genomics Center [NCGC]
U.S. Environmental Protection Agency [EPA]
National Institutes of Environmental Health Sciences [NIEHS]
National Toxicology Program [NTP]
U.S. Food and Drug Administration [FDA]
The CellTiter-Glo Luminescent Cell Viability Assay (Promega, Madison, WI) is a homogeneous method to determine the number of viable cells in culture based on quantitation of the ATP present, which signals the presence of metabolically active cells. This cell viability assay was used to screen environmental chemicals in the Hek293 cell line.
Tox21 Assay Protocol Summary:
Cell viability after compound treatment was measured using a luciferase-coupled ATP quantitation assay (CellTiter-Glo viability assay, Promega, Madison, WI) in parental HEK293 cells. Total intracellular ATP content corresponds to the number of metabolically competent cells after compound treatment. The cells were dispensed at 2,000 cells/5 uL/well in 1,536-well white/solid bottom assay plates using a Flying Reagent Dispenser (Aurora Discovery, San Diego, CA). The cells were incubated a minimum of 5 h at 37 C, followed by the addition of 23 nL of compounds dissolved in DMSO, positive controls or DMSO only using a pintool work station (Kalypsys, San Diego, CA). The assay plates were incubated for 18 h at 37 C, followed by the addition of 5 uL/well of CellTiter-Glo reagent. After 30 min incubation at room temperature, the luminescence intensity of the plates was measured using a ViewLux plate reader (PerkinElmer, Shelton, CT).
In the case of `CON(C)C(=O)Nc1ccc(Cl)c(Cl)c1`, the max response was -2.77% (inactive).

Turning to `COc1cc(Cl)c(OC)cc1Cl`, the max response was -14.2% (inactive). Regarding `CCCCCCCCCCCCC1=C(OC(C)=O)C(=O)c2ccccc2C1=O`, the max response is -22.1% (inactive). With `O=C1C=C2C(=CCOC2O)O1` (stereo not given), the Potency is 8.91 µM (active). Turning to `CNC(=O)Oc1cc(C)cc(C(C)C)c1`, the max response is -6.56% (inactive). Regarding `CCC[CH2][Sn]([CH2]CCC)([CH2]CCC)[O][Sn]([CH2]CCC)([CH2]CCC)[CH2]CCC`, the Potency was 31.6 µM (active).

On to `CCOS(=O)(=O)OCC`, for which the max response is 1.11% (inactive). Turning to `Oc1c(Cl)cc(Cl)cc1Cl`, the max response was -4.3% (inactive) and -11% (inactive). The same measure, in the same setting: in the case of `CCC(C)(c1ccc(O)cc1)c1ccc(O)cc1` it was -0.148% (inactive); in that of `COP(=O)(OC)SCn1c(=O)oc2cc(Cl)cnc21`, -26% (inactive). Still for that read-out and setting: in the case of `CCCCN(CC)c1c([N+](=O)[O-])cc(C(F)(F)F)cc1[N+](=O)[O-]` it was -10.2% (inactive); in that of `CCOc1cc(Oc2ccc(C(F)(F)F)cc2Cl)ccc1[N+](=O)[O-]`, -7.71% (inactive); in that of `CCOP(=S)(OCC)SC(CCl)N1C(=O)c2ccccc2C1=O` (stereo not given), -5.75% (inactive). Regarding `O=P(Oc1ccccc1)(Oc1ccccc1)Oc1ccccc1`, the max response is -15.7% (inactive).

For `CC(Oc1cccc(Cl)c1)C(=O)O` (stereo not given), the max response is -4.52% (inactive). The same measure, in the same setting: in the case of `CCOP(=S)(OCC)Oc1ncn(-c2ccccc2)n1` it was -0.263% (inactive). Consider `CN(C)c1ccc(N=O)cc1`, for which the Potency is 39.8 µM (active).

Consider `CCCCOCN(C(=O)CCl)c1c(CC)cccc1CC`, for which the max response was -23.1% (inactive).

As to `FC(F)C(F)(F)OCC(Cn1cncn1)c1ccc(Cl)cc1Cl` (stereo not given), the max response was -9.21% (inactive).

Turning to `Brc1c(Br)c(Br)c(Br)c(Br)c1Br`, the max response is -0.224% (inactive).

Turning to `COP(=S)(OC)Oc1ccc([N+](=O)[O-])c(C)c1`, the max response was -7.08% (inactive). In the case of `COC[C@H](C)N(C(=O)CCl)c1c(C)csc1C`, the max response is -14.5% (inactive). Still for that read-out and setting: in the case of `CC(Oc1ccc(Cl)cc1Cl)C(=O)O` (stereo not given) it was -4.02% (inactive); in that of `CCCCCCCCCCCCN(C)C`, -1.64% (inactive). Still for that read-out and setting: under `O=[N+]([O-])C(Br)Br` stands -25.4% (inactive); under `CCSC(=O)N(CC)C1CCCCC1`, 10.3% (inactive). The same measure, in the same setting: in the case of `C#CCO` it was -6.13% (inactive); in that of `CCCCC(CC)COC(=O)Cl` (stereo not given), -1.32% (inactive). As to `Oc1ccc(C(c2ccc(O)cc2)(C(F)(F)F)C(F)(F)F)cc1`, the max response is -18.6% (inactive). As to `COC(=O)c1ccccc1S(=O)(=O)NC(=O)N(C)c1nc(C)nc(OC)n1`, the max response is -7.64% (inactive). As to `COC(=O)N(C(=O)N1COC2(C(=O)OC)Cc3cc(Cl)ccc3C2=N1)c1ccc(OC(F)(F)F)cc1` (stereo not given), the max response is -21.9% (inactive). With `O=C=Nc1ccc(Cl)cc1`, the max response is -9.38% (inactive). On the same count and under the same terms, in the case of `CC1(C)[C@H](C(=O)O[C@H](C#N)c2cccc(Oc3ccccc3)c2)[C@@H]1C=C(Br)Br` it was -19% (inactive); in that of `O=C(O)COc1ccc(Cl)cc1`, -5.08% (inactive); in that of `CC(C)C(C(=O)OC(C#N)c1cccc(Oc2ccccc2)c1)c1ccc(Cl)cc1` (stereo not given), -26.6% (inactive).

Consider `CC1(C)CCC(Cc2ccc(Cl)cc2)C1(O)Cn1cncn1` (stereo not given), for which the max response is -17.8% (inactive). The same measure, in the same setting: in the case of `Cc1[nH]c(=O)n(C(C)(C)C)c(=O)c1Cl` it was -5.92% (inactive); in that of `CCCCC(O)(Cn1cncn1)c1ccc(Cl)cc1Cl` (stereo not given), -16.7% (inactive). For `[Ga]#[As]`, the max response is -2.89% (inactive). As for `CCOP(N)(=O)Oc1ccc(SC)c(C)c1` (stereo not given), the max response is -8.45% (inactive).
